Measured values taken from PubChem BioAssay (NCATS).
Several values for one entry are separate records, joined by “and”; a condition that tells them apart may be missing. Equal values may be shown once. Inconclusive results are not listed. Activity calls are given as the source filed them. The call rests on the fitted dose curve; in most records, active means well fitted curve in the direction sought with a large enough effect; inconclusive means small, poorly fitted or top-dose-only effect, or another doubt; inactive means no such curve, though single readings can be large; an effect the other way counts as inactive or inconclusive.

What was measured:
JEG-3 = assay: Primary qHTS to identify gynecologic anti-cancer compounds using libraries of approved drugs and bioactive compounds (AID 1345084); details: Gynecologic cancer cell panel viability, ATPlite luminescence, 48 h; series mostly up to 57.5 µM; further: nearly all actives have a fitted effect of over 55% in size
Procedure, shortened: (§1)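 Five-concentration response, 48 h; readout is ATP-driven luciferase luminescence.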

PA-1 = assay: as above; details: Gynecologic cancer cell panel viability, ATPlite luminescence, 48 h; series mostly up to 57.5 µM
Procedure, shortened: as §1

SKOV3 = assay: as above; details: Gynecologic cancer cell panel viability, ATPlite luminescence, 48 h; series mostly up to 57.5 µM
Procedure, shortened: as §1

Tov-21-G = assay: as above; details: Gynecologic cancer cell panel viability, ATPlite luminescence, 48 h; series mostly up to 57.5 µM
Procedure, shortened: as §1

Tov112D = assay: as above; details: Gynecologic cancer cell panel viability, ATPlite luminescence, 48 h; series mostly up to 57.5 µM
Procedure, shortened: as §1

[1] = qHTS assay to identify inhibitors of the type 1 interferon - major histocompatibility complex class I in skeletal muscle: Counter screen cell viability and HiBit confirmation (AID 1347412); details: iHSKM muscle cells + IFN-b, HiBiT or CellTiter-Glo, 24 h; further: nearly all actives have a fitted effect of over 60% in size
Procedure, shortened: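 Luminescence read-out: Nano-Glo HiBiT lytic signal from C-terminally HiBiT-tagged HLA-B in CRISPR-edited human myoblasts, plus CellTiter Glo ATP as viability counter screen. IFN-beta 4.0 ng/ml; 24 hrs treatment at 37 C, 5% CO2.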
On the % scale 0 is the no-effect control and ±100 the full control effect; potency means the concentration at half of the fitted maximal effect.

COc1ccc(-c2cnc(-c3cccc4c3-c3ccccc3C4=O)o2)cc1
active: Potency (JEG-3) 2 µM | Potency (PA-1) 0.355 µM | Potency (SKOV3) 0.158 µM | Potency (Tov-21-G) 0.141 µM | Potency (Tov112D) 0.178 µM

N[C@H]1Cc2ccccc2N(O)C1=O
inactive: Potency (JEG-3) | Potency (PA-1) | Potency (SKOV3) | Potency (Tov-21-G) | Potency (Tov112D)

COc1cc(NC(=O)Nc2cccc(CNC(=O)O[C@H]3CCOC3)c2)ccc1-c1cnco1
inactive: Potency (JEG-3) | Potency (Tov112D)
active: Potency (PA-1) 1.41 µM | Potency (Tov-21-G) 8.91 µM

CCC(C(=O)O)c1ccc(N2Cc3ccccc3C2=O)cc1 (stereo unspecified)
inactive: Potency (JEG-3) | Potency (PA-1) | Potency (SKOV3) | Potency (Tov-21-G) | Potency (Tov112D)

Cc1cnc(Nc2ccc(F)cc2Cl)nc1-c1c[nH]c(C(=O)NC(CO)c2cccc(Cl)c2)c1 (stereo unspecified)
active: Potency (PA-1) 8.91 µM
inactive: Potency (JEG-3) | Potency (SKOV3) | Potency (Tov112D)

N=c1nc2n(cc1F)C1OC(CO)C(O)C1O2 (stereo unspecified)
active: Potency (PA-1) 0.891 µM | Potency (Tov112D) 1.41 µM
inactive: Potency (JEG-3) | Potency (Tov-21-G)

COc1cc(Nc2nc3c(s2)CCCC3c2ccc(F)cc2)ccc1-n1cnc(C)c1 (stereo unspecified)
inactive: Potency (JEG-3) | Potency (PA-1) | Potency (Tov-21-G) | Potency (Tov112D)

CC(=O)O[C@@H]1C[C@H](O)[C@@]23CO[C@H](O)[C@]1(C)C2C[C@@H](O)[C@]1(C)C3C(=O)[C@H](OC(C)=O)[C@@]2(C)[C@H](c3ccoc3)C[C@H]3O[C@]321 (stereo partly specified)
inactive: Potency (JEG-3)
active: Potency (PA-1) 0.562 µM | Potency (Tov112D) 0.316 µM

Cc1nc([C@](C)(O)CO)sc1-c1cnc(N)c(O[C@H](C)c2cc(F)ccc2-n2nccn2)c1
inactive: Potency (JEG-3) | Potency (SKOV3) | Potency (Tov112D)
active: Potency (PA-1) 11.2 µM

NC1(C(=O)NC(CCO)c2ccc(Cl)cc2)CCN(c2ncnc3[nH]ccc23)CC1 (stereo unspecified)
inactive: Potency (JEG-3) | Potency (PA-1) | Potency (Tov112D)
active: Potency (Tov-21-G) 1.26 µM

CN(C)CCCCC(=O)Nc1ccc(NC(=S)NC(=O)c2ccc(C(C)(C)C)cc2)cc1
inactive: Potency (JEG-3) | Potency (Tov112D)
active: Potency (PA-1) 15.8 µM

CCC(C)/C=C(C)/C=C/c1cc2c(cn1)C(=O)C(C)(OC(C)=O)C(O)=C2Cl (stereo unspecified)
inactive: Potency (JEG-3) | Potency (PA-1) | Potency (SKOV3) | Potency (Tov-21-G) | Potency (Tov112D)

CC(=O)c1cc(C(=O)N[C@@H](C)Cn2ccc(-c3ccc(C#N)c(Cl)c3)n2)[nH]n1
inactive: Potency (JEG-3) | Potency (PA-1) | Potency (Tov-21-G) | Potency (Tov112D)

O=C1OCc2cc3cccc(O[C@@H]4O[C@H](CO)[C@@H](O)[C@H](O)[C@H]4O)c3c(O)c21
inactive: Potency (JEG-3) | Potency (PA-1) | Potency (SKOV3) | Potency (Tov-21-G) | Potency (Tov112D)

C=C1C(=O)O[C@@H]2C/C(C)=C\C(=O)/C=C(\C)[C@@H](OC(=O)/C(C)=C\C)[C@H](O)[C@@H]12
active: Potency (JEG-3) 7.08 µM | Potency (PA-1) 2.82 µM | Potency (SKOV3) 11.2 µM | Potency (Tov-21-G) 7.94 µM | Potency (Tov112D) 11.2 µM

CCCCc1nc2cc(/C=C/C(=O)NO)ccc2n1CCN(CC)CC
active: Potency (JEG-3) 3.16 µM | Potency (PA-1) 0.631 µM | Potency (SKOV3) 3.98 µM | Potency (Tov-21-G) 7.94 µM | Potency (Tov112D) 3.16 µM | Potency ([1]; HiBiT) 1.11 µM
inactive: activity change, negative = inhibition ([1]; Viability, at 45.9 µM (top of the series)) 3.05%

COC(=O)C1=CO[C@@H](O[C@@H]2O[C@H](CO)[C@@H](O)[C@H](O)[C@H]2O)[C@@H]2C(COC(C)=O)=C[C@H](O)[C@H]12
inactive: Potency (JEG-3) | Potency (PA-1) | Potency (Tov-21-G) | Potency (Tov112D)

O=C(c1cc2c(cc1F)OC(c1ccc(F)cc1)(c1ccc(Cl)cc1Cl)O2)N1CCOCC1 (stereo unspecified)
inactive: Potency (JEG-3) | Potency (PA-1) | Potency (Tov-21-G) | Potency (Tov112D)

Cc1ccc(-c2ccc3ncc4c(c3n2)n(C2CCN(C(=O)[C@H](C)O)CC2)c(=O)n4C)cn1
active: Potency (JEG-3) 7.08 µM | Potency (PA-1) 0.631 µM | Potency (SKOV3) 1.41 µM | Potency (Tov112D) 0.0891 µM

C[C@@H]1COCCN1c1cc(C2(S(C)(=O)=O)CC2)nc(-c2cccc3[nH]ccc23)n1
active: Potency (JEG-3) 7.08 µM | Potency (PA-1) 11.2 µM | Potency (SKOV3) 3.16 µM | Potency (Tov-21-G) 1.78 µM

C[C@@H]1C[C@@H]2O[C@H]2/C=C\C=C\C(=O)Cc2c(Cl)c(O)cc(O)c2C(=O)O1
active: Potency (PA-1) 10 µM
inactive: Potency (JEG-3) | Potency (Tov112D)

CCCCNc1ncc2c(-c3ccc(CN4CCN(C)CC4)cc3)cn(C3CCC(O)CC3)c2n1 (stereo unspecified)
inactive: Potency (JEG-3)
active: Potency (PA-1) 6.31 µM | Potency (SKOV3) 3.55 µM | Potency (Tov-21-G) 7.94 µM | Potency ([1]; HiBiT) 3.94 µM and 14 µM | Potency ([1]; Viability) 7.01 µM
